Measurements published in the supplement of paper PMC6555819.

Each sequence was assayed on RXRa DBDmut IVT, anti-RXR (DBD mutation: RXRa K156A/R161A, NR concentration 90 nM) (assay: PBM binding z-score (relative to random genomic background probes); higher = stronger binding; sequences stand for … in GC…GCGATTGACAGCGTAGAATGAAGG).
Procedure, shortened: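 Binding z-scores were set against random background probes. The data came from custom Agilent 4×180K protein-binding microarrays carrying double-stranded probes with 34-nt variable regions, incubated 1 h with ligand-free nuclear receptor dimers. Partner-specific antibodies detected binding, and scanned fluorescence was regression-normalized.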

Row | Sequence | PBM binding z-score
1 | CGTCCTAGGTCAAAGGTCAGTGAAGAGATGACGG | 2.25
2 | TCTATTAGTCGAAGGGCAACCGACGAGTCCGTTT | 1.56
3 | TGAATGAGGTTAAAGATCGGGGAACGTGGCGTCG | 1.35
4 | CGTCAAAGTTGAAGGTAACGTAACAGAAAGCAGC | 0.128
5 | TCAAGCAGGCCAGAGGGTCACTCAAGAGGTACGG | 0.592
6 | GCTAGTTGGTCAGTAAAAGGTCACACCCCGGTCG | 0.0893
7 | ATCGAAAGGTCGGCGAGGTGAGTATACACCGTTT | 0.785
8 | TCTAGCAGGCCCGAGGGTCACTCAAGAGGTACGG | 0.126
9 | ACTATTAGCTGAGACGAGGGCAACCGATAGGTTG | 0.345
10 | TAGCCTAGGTCGTGCGGGCCAGTATAGTGTCGGC | -0.774
11 | TCTTGTAGACCAATAGAGGTTAAGAAAGTGCGCT | 0.754
12 | TCCAGTAGGTTAGGGGCATTCAGAATGGCGTCGA | 1.16
13 | ATACCAAGGTGATCTTGAGGTCGTTGATACTAAC | 1.19
14 | ACTATTAGTTGAGACGTGGGCAACCGATAGGTTG | -0.00277
15 | CCTACTGGGCCAAAAAGGTCATTGAGGCCGATAA | 0.821
16 | CGTCCAAGGTCATAGGAGGTCAGCGAAGACAGAT | 4.05
17 | GCATATAGGTAATGCAAGGTGAAAGTCCGATTGT | 0.239
18 | TCTAGCAGGCCAGAGGGTCATTCAAGAGGTACGG | 0.504
19 | AGAATGAGGTTACCAAAGATCAGCGAAACGCTTG | 1.07
20 | TCTATTAGTTGATTAGGGCAGCCGAAACAGCGGA | 1.14

Row | Sequence | PBM binding z-score
21 | ACTATTAGTTGAGAAGAGGGCAACCGATAGGTTG | 0.286
22 | ACTAGCAGGCCAAGTTTGGGTCACTTAAACAAAG | 0.0842
23 | TCGAGTAGGCTAGGGGCATTCAGAATGGCGTCGA | -0.0684
24 | TCATATAGGTAAATGCTAGGTAAAAGTCCGATCT | 1.76
25 | CGAACTAGGACATTGACAGGACAGTGAATAGTAA | 0.451
26 | TGGCCTAGGTCATTGGGCCAGTATAGTACGCATC | 0.818
27 | CGAACGAGGGCATGGGTTGATAGCAAATGCCGAT | 1.93
28 | TAGCTTAGGTCATGCGGGCCAGTATAGTGTCGGC | 1.31
29 | CCTATTAGTTAACCATAAGGGCAACCGAAGCTCG | 0.665
30 | CCGACTGGGGCAGGGTTACCATAACGCACAGCCA | -1.08
31 | GCTAGGAGGCCATTTGGGTCACTCAATGACGGGC | 0.724
32 | TCATATAGGTAAACGCTAGGTGAAAGTCCGATCT | 1.63
33 | TCTTGTAGATAAGCAGGTTAAGAAAGCTGGCCAA | 0.319
34 | CAAACTAGGTCACCTGAAGGTCAAAGTCCGCATG | 2.29
35 | CGAACTAGGTCATGGACAGGACAGTGAATAGTAA | 1.42
36 | CCTACCGGGCCATCAGGTCATTGATATCAACGTT | -0.283
37 | AGTCAAAGTTCATCTAAGTAACGTAAGATATGCT | 4.81
38 | TCTTGTAGATCAAGCAGGTTAATAAAGCCTGAGT | 0.435
39 | CAAACTAGGTCACGAAAGTTCAAAGTCGAATGAC | 2.96
